Assay results as given in the supplement of paper PMC7156485.
± gives the standard deviation of the averaged measurements.

How the values were obtained:
Conditions in all cases: concentration: 10 µM; 24 h
[1] = system: HCC1569; test: cell number relative to DMSO (% of DMSO); higher = more cells (less growth inhibition / toxicity)
Method in brief: (§1)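 Cells were seeded at 800 per well in 384-well plates with RPMI containing 10% FBS; both HCC1569 and TDF lines were used. Compounds were added at 10 µM for 24 h at 37 °C, in triplicate, before fixation in 3.7% formaldehyde and staining with a rabbit anti-H1.0 antibody, an AlexaFluor 647 secondary and DAPI. H1.0 nuclear intensity or cell number is reported as percent of the plate control using the median of replicates, and HCC1569 values were smoothed for positional effects.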

[2] = system: TDF; test: as above
Method in brief: as §1

[3] = system: TDF; test: H1.0 immunofluorescence intensity relative to DMSO (% of DMSO); higher = stronger H1.0 induction, active = 120 or more
Method in brief: as §1

[4] = system: HCC1569; test: H1.0 immunofluorescence intensity relative to DMSO (% of DMSO); higher = stronger H1.0 induction, active = 140 or more
Method in brief: as §1
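For H1.0 immunofluorescence intensity relative to DMSO in this document: TDF is a line of transformed human dermal fibroblasts of mesenchymal origin.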
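For cell number relative to DMSO in this document: TDF denotes transformed human dermal fibroblasts of mesenchymal origin.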

Row | Compound | cell number [1] | cell number [2] | H1.0 immunofluorescence intensity [3] | H1.0 immunofluorescence intensity [4]
1 | CC(N)C(O)c1ccccc1 (stereo not given) [Phenylpropanolamine] | 102 | 94 | 100 (inactive) | 99.8 (inactive)
2 | CCCC(=O)OC1C(C)C2(O)C(C=C(CO)CC3(O)C(=O)C(C)=CC32)C2C(C)(C)C12OC(=O)CCC (stereo not given) [Phorbol 12,13-dibutyrate] | 89.5 | 74.2 | 123 (active) | 157 (active)
3 | CCCN(CCC)C1Cc2cc(OC)c(OC)cc2C1.O=C(O)C=CC(=O)O | 103 | 107 | 97.7 (inactive) | 102 (inactive)
4 | C=CC1CN2CCC1CC2C(O)c1ccnc2ccccc12 (single isomer, unassigned; (+)) [(+)-Cinchonine] | 101 | 106 | 98.9 (inactive) | 91.1 (inactive)
5 | COc1cc(CC(C)N)c(OC)cc1I.Cl (racemic) | 101 | 109 | 91.3 (inactive) | 88.9 (inactive)
6 | COc1cc2c(c(OC)c1OC)-c1ccc(OC)c(=O)cc1C(NC(C)=O)CC2 (stereo not given) [Colchicine] | 57.57 ± 0.52 | 9.12 ± 1.6 | 168 (active) | 132 (inactive)
7 | COc1cc2c(c(OC)c1OC)-c1ccc(SC)c(=O)cc1C(NC(C)=O)CC2 (stereo not given) [Thiocolchicine] | 59.6 | 10.7 | 187 (active) | 155 (active)
8 | CSC(=S)NCc1c[nH]c2ccccc12 [Brassinin] | 100 | 90.8 | 97.9 (inactive) | 99.7 (inactive)
9 | CCN(CC)C(=O)NC1C=C2c3cccc4[nH]cc(c34)CC2N(C)C1.O=C(O)C=CC(=O)O (stereo not drawn) [R(+)-Lisuride hydrogen maleate] | 103 | 117 | 91.4 (inactive) | 92.7 (inactive)
10 | CCOP(=O)(OCC)C(C)NC(=O)N(CCCl)N=O (stereo not given) | 100 | 80.1 | 102 (inactive) | 90.6 (inactive)
11 | C=CC12CN(C)C3C4COC(CC41)C1(C(=O)Nc4ccccc41)C32.Cl (stereo not given) | 102 | 111 | 101 (inactive) | 94.5 (inactive)
12 | CP(=O)(O)CCCN.Cl | 102 | 98.3 | 92.5 (inactive) | 107 (inactive)
13 | Cl.Oc1ccc2c3c1OC1c4[nH]c5ccccc5c4CC4(O)C(C2)N(CC2CC2)CCC314 (stereo not given) [Naltrindole hydrochloride] | 101 | 99.3 | 96.4 (inactive) | 114 (inactive)
14 | NC(N)=Nc1ccc2[nH]c3c(c2c1)CC1(O)C2Cc4ccc(O)c5c4C1(CCN2CC1CC1)C3O5.O=C(O)C(F)(F)F.O=C(O)C(F)(F)F (stereo not given) [Guanidinyl-naltrindole di-trifluoroacetate] | 93.6 | 83.5 | 104 (inactive) | 115 (inactive)
15 | NCCN(CCN)N(O)N=O [1,1-bis(2-aminoethyl)-2-hydroxy-3-oxotriazane] | 99.5 | 97.5 | 93.1 (inactive) | 95 (inactive)
16 | COc1ccc2c(c1)N1C(C=C(C)C)OOC(C)(C)CC3C1C2C(O)C1(O)C(=O)N2CCCC2C(=O)N31 (stereo not given) [Verruculogen] | 102 | 106 | 96.9 (inactive) | 98.1 (inactive)
17 | CC1=CC23C(=O)C(C=C(CO)C(O)C2(O)C1O)C1C(CC3C)C1(C)C (stereo not given) [Ingenol] | 102 | 107 | 94.7 (inactive) | 80 (inactive)
18 | CCC1(C2OC(C3OC(O)(CO)C(C)CC3C)CC2C)CCC(C2(C)CCC3(CC(O)C(C)C(C(C)C(OC)C(C)C(=O)[O-])O3)O2)O1.[Na+] (stereo not given) [Monensin] | 90.4 | 74.5 | 120 (active) | 186 (active)
19 | CC(NC(C)(C)C)C(=O)c1cccc(Cl)c1 (stereo not given) [Amfebutamone] | 96.8 | 108 | 97.2 (inactive) | 116 (inactive)
20 | CCCCC(C#N)(Cn1cncn1)c1ccc(Cl)cc1 (stereo not given) [Myclobutanil] | 104 | 92.6 | 102 (inactive) | 102 (inactive)
21 | C#CC1(O)CCC2C3CCC4=CC(=O)CCC4=C3C=CC21CC (stereo not given) [Gestrinone] | 99.4 | 100 | 91.2 (inactive) | 112 (inactive)
22 | CC1C=CC=CCCC=CC=CC=CC=CC(OC2OC(C)C(O)C(N)C2O)CC2OC(O)(CC(O)C(O)CCC(O)CC(O)CC(O)CC(=O)OC(C)C(C)C1O)CC(O)C2C(=O)O (stereo not given) [Nystatin] | 101 | 105 | 103 (inactive) | 104 (inactive)
23 | [Cl-].c1ccc2c(c1)[I+]c1ccccc1-2 [Diphenyleneiodonium chloride] | 61.4 | 34 | 123 (active) | 125 (inactive)
24 | COC1C=C2CCN(C)C2C2c3cc4c(cc3C(=O)OC12)OCO4.O=[N+]([O-])O (stereo not given) [Ungerine nitrate] | 100 | 107 | 96.5 (inactive) | 88.8 (inactive)
25 | COc1cc2c(cc1O)CCNC2C (stereo not given) [Salsoline] | 100 | 104 | 91 (inactive) | 95.5 (inactive)

Row | Compound | cell number [1] | cell number [2] | H1.0 immunofluorescence intensity [3] | H1.0 immunofluorescence intensity [4]
26 | Cc1c(C(C)C2NCC(C)CC2O)ccc2c1CC1C2CC=C2CC(O)CCC21C (stereo not given) [Veratramine] | 96.7 | 88.6 | 104 (inactive) | 90.2 (inactive)
27 | CC(CCc1ccccc1)NC(C)C(O)c1ccc(O)cc1.Cl (stereo not given) [Nylidrin hydrochloride] | 102 | 109 | 92.4 (inactive) | 96.5 (inactive)
28 | CC1OC(OC2CC(O)C3(CO)C4C(O)CC5(C)C(C6COC(=O)C6)CCC5(O)C4CCC3(O)C2)C(O)C(O)C1O (stereo not given) [Dihydroouabain] | 61.7 | 43.7 | 104 (inactive) | 82.2 (inactive)
29 | Cl.Cl.NNCc1cccc(O)c1 [3-Hydroxybenzylhydrazine dihydrochloride] | 46.1 | 48.9 | 117 (inactive) | 104 (inactive)
30 | CCn1cc(C(=O)[O-])c(=O)c2ccc(C)nc21.[Na+] [Nalidixic acid sodium] | 107 | 107 | 86 (inactive) | 92.4 (inactive)
31 | CC=C1CN2CCC34C(=C(CC=O)C1CC23)Nc1ccccc14 (stereo not given) [Norfluorocurarine] | 100 | 104 | 97.8 (inactive) | 96.3 (inactive)
32 | NC(=O)c1cc(N2CC2)c([N+](=O)[O-])cc1[N+](=O)[O-] | 96.1 | 94 | 89.4 (inactive) | 91.7 (inactive)
33 | NC(Cn1cc(I)c(=O)[nH]c1=O)C(=O)O (stereo not given) [S-5-Iodowillardiine] | 107 | 107 | 91.2 (inactive) | 111 (inactive)
34 | CC(=O)OCC1=CC2C3C(C)(C)C3(OC(=O)Cc3ccccc3)CC(C)C2(O)C2C=C(C)C(=O)C2(O)C1 (stereo not given) [12-Deoxyphorbol 13-phenylacetate 20-acetate] | 90.8 | 74 | 105 (inactive) | 137 (inactive)
35 | CP(=O)([O-])C1=CC[NH2+]CC1 | 96.6 | 98.6 | 91.8 (inactive) | 102 (inactive)
36 | Cl.O=c1[nH]oc2c1CCNC2 [THIP hydrochloride] | 100 | 112 | 94 (inactive) | 86.1 (inactive)
37 | BrC1C(Br)C(Br)C(Br)C(Br)C1Br (stereo not given) | 101 | 106 | 97 (inactive) | 111 (inactive)
38 | COc1cc(=O)oc(C=CC=CC=CC(C)=CC2(C)OC(C)C(C)(O)C2O)c1C (stereo not given) [Citreoviridin] | 36.3 | 38.6 | 123 (active) | 77.4 (inactive)
39 | Cl.c1ccc2sc(C3(N4CCCCC4)CCCCC3)cc2c1 [BTCP hydrochloride] | 100 | 106 | 88.2 (inactive) | 96.6 (inactive)
40 | O=C(O)CC[N+](=O)[O-] [3-Nitropropionic acid] | 103 | 109 | 89.6 (inactive) | 84.9 (inactive)
41 | CC1OC(OC2CC(O)C3(CO)C4C(O)CC5(C)C(C6=CC(=O)OC6)CCC5(O)C4CCC3(O)C2)C(O)C(O)C1O (stereo not given) [Ouabain] | 46.2 | 36.4 | 125 (active) | 126 (inactive)
42 | CN(C)CCc1ccc(O)cc1.CN(C)CCc1ccc(O)cc1.O=S(=O)(O)O [Hordenine sulfate] | 99.3 | 99.9 | 104 (inactive) | 99.9 (inactive)
43 | CC(C)(C)C1(O)CC2OC(=O)CC23C(=O)OC2OC(=O)C(O)C231 (stereo not given) [Bilobalide] | 99.9 | 109 | 96.7 (inactive) | 97.2 (inactive)
44 | COC(C)C(O)(C(=O)OCC1=CCN2CCC(O)C12)C(C)C (stereo not given) [Heliotrine] | 99.8 | 105 | 91.4 (inactive) | 90.6 (inactive)
45 | O=[N+]([O-])c1cc(O)c(O)c([N+](=O)[O-])c1 [3,5-Dinitrocatechol] | 98.6 | 107 | 99.9 (inactive) | 97.9 (inactive)
46 | Br.CC(Cc1ccc(O)cc1)NCC(O)c1cc(O)cc(O)c1 (stereo not given) [Fenoterol hydrobromide] | 104 | 105 | 88.3 (inactive) | 112 (inactive)
47 | CCCCCCC1C(=O)OC(C)C(NC(=O)c2cccc(NC=O)c2O)C(=O)OC(C)C1OC(=O)CC(C)C (stereo not given) [Antimycin A1] | 73.6 | 66.5 | 113 (inactive) | 136 (inactive)
48 | CCC1C2CC3C4N(C)c5ccccc5C45CC(C2C5O)N3C1O (stereo not given) [Ajmaline] | 101 | 86.8 | 96.9 (inactive) | 93.1 (inactive)
49 | Ic1ccccc1CNC1C2CCN(CC2)C1C(c1ccccc1)c1ccccc1.O=C(O)C(=O)O [L-703,606 oxalate] | 85.3 | 91.8 | 114 (inactive) | 128 (inactive)
50 | COc1ccc2[nH]c3c(c2c1)CCNC3 [6-Methoxy-1,2,3,4-tetrahydro-9H-pyrido[3,4b] indole] | 106 | 100 | 108 (inactive) | 108 (inactive)
